SMN2 splice up = SMN2 splice variant enhancement; HEK293 SMN2-luciferase splicing reporter, luminescence, 30-36 h; Potency, µM (titrated, usually from 46.1 µM), actives largely listed as activators; 2.8% of 210,000 active; AID 1458; also: nearly all actives have a fitted effect of over 55% in size
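HEK293 cells carry an SMN2 minigene-luciferase reporter in which exon 7 inclusion puts luciferase in frame. Cells were seeded at 2000 cells/well, attached for 10-12 hours, then exposed to compounds for 30-36 hours at 37C before ONE-Glo luminescence.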
NPC1 promoter act = NPC1 promoter activation. Huh7 NPC1 promoter luciferase reporter, 24 h. Potency, µM (highest dose often 9.22 µM), usual class: activators. 2.4% of 320,000 active. AID 485313; also: nearly all actives have a fitted effect of over 60% in size
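Luminescence from an NPC1 promoter-driven luciferase reporter in stably transfected Huh7 cells was measured after 24 h compound treatment at 37 °C, followed by 10 min ambient incubation with luciferase detection reagent.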
Rab9 promoter act = activates the Rab9 promoter; Huh7 Rab9 promoter-luciferase reporter, luminescence, 24 h; Potency, µM (doses to about 9.22 µM), hits mostly activators; 2.8% of 320,000 active; AID 485297; also: nearly all actives have a fitted effect of over 60% in size
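Huh7 cells stably carrying Rab9 promoter–luciferase reporter, plated 1500 cells/well, compound added after 2 h and incubated 24 h at 37 °C; luciferase luminescence then read after 10 min with detection reagent.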
FLuc counter = firefly luciferase modulation, counter-screen for miR-21 project; P08659; purified FLuc, Km substrates, luminescence inhibition; Potency, µM (highest dose often 57.5 µM), actives largely listed as inhibitors; 6.9% of 360,000 active; also: nearly all actives have a fitted effect of over 55% in size
Target sequence (P08659 whole entry, looked up): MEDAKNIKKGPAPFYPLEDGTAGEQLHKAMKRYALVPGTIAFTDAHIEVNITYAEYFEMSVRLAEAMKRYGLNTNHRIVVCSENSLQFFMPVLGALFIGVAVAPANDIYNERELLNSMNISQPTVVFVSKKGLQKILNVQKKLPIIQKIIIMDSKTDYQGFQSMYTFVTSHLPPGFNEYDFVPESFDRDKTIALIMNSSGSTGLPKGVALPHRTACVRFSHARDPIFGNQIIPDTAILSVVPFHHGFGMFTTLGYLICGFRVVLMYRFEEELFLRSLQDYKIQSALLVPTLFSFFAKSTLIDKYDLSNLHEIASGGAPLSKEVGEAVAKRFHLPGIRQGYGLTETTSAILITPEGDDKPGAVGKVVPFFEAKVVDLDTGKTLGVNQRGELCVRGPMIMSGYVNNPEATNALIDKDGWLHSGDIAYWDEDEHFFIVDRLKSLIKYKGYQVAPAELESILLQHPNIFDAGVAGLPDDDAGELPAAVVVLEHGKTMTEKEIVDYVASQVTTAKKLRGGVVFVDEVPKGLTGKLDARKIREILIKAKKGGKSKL
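Biochemical qHTS of compounds, final roughly 60 µM downward over six points, against 10 nM purified firefly luciferase using Km concentrations of substrates (10 uM D-luciferin, 10 uM ATP) in Tris acetate pH 7.5 buffer; luminescence output.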
ELG1 genotoxic = genotoxicity induction in ELG1-luciferase HEK293T cells | HEK293T ELG1-luciferase reporter, luminescence, 16 h | 1.3% of 330,000 active | Potency, µM (titrated, usually from 46 µM), usual class: activators; also: nearly all actives have a fitted effect of over 60% in size
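Cells (2,000/well) expressing the ELG1-luciferase fusion are dosed by pin tool and kept 16 hr at 37 °C, 5% CO2. Signal comes from ONE-Glo luciferase reagent after 30 min at room temperature.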
KinaseGlo FLuc = counter-screen: inhibitors of Kinase-Glo firefly luciferase; AID 1379; Kinase-Glo luciferase, ATP luminescence, 8 min; Potency, µM (titrated, usually from 38.3 µM), hits mostly inhibitors; 0.28% of 200,000 active; also: nearly all actives have a fitted effect of over 60% in size
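Compound is pinned into ATP-containing buffer (10 uM ATP, imidazole pH 7.2, 7 mM MgCl2). Kinase-Glo luciferase reagent is then added. Light output is recorded following an 8-min room-temperature incubation.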
Hits are given with their value; n = inactive; u = inconclusive; x = not tested or not shown; [ ] = another dose, or the depositor's remark. Compounds with a hit are over-represented: about 7.3% of the library has one in this group of screens. Calls follow the shape of the dose curve; as a rule, active = well fitted curve in the direction sought with a large enough effect; inconclusive = small, poorly fitted or top-dose-only effect, or another doubt; inactive = no such curve, though single readings can be large; an effect the other way counts as inactive or inconclusive.

SMILES | SMN2 splice up | NPC1 promoter act | Rab9 promoter act | FLuc counter | ELG1 genotoxic | KinaseGlo FLuc
CN(C)S(=O)(=O)c1ccc(C(=O)NCCSc2ccccc2)cc1 | n | u | u | u | 10.3µM | n
CCOC(=O)Cc1csc(NC(=O)Nc2ccc(OC(F)(F)F)cc2)n1 | x | n | n | 2.4µM | n | x
CCS(=O)(=O)Nc1ccc(C2=NN(C(=S)Nc3ccccc3)C(c3ccco3)C2)cc1 (configuration not stated) | u | n | n | u | n | n
CC(=O)Nc1ccc(NC(=S)NC(=O)c2oc3ccccc3c2C)cc1 | n | n | n | n | n | n
CCc1ccc(Nc2nnc(SCC(=O)N(C)CC(=O)Nc3ccccc3CC)s2)cc1 | n | n | n | 6.7µM | n | n
COc1ccc(-c2nc(CNS(=O)(=O)c3cccc(F)c3)cs2)cc1 | n | x | x | n | x | x
COc1ccc(-c2noc(-c3ccc(N4CCCC4)c([N+](=O)[O-])c3)n2)cc1OC | x | x | x | n | x | x
COc1ccc(C2=NS(=O)(=O)N(C)C(C(=O)Nc3ccc(OC(F)(F)F)cc3)=C2)cc1 | x | x | x | n | x | x
Cc1cccc(C(=O)N/N=C/c2ccoc2)c1 | x | n | n | u | n | x
COc1ccccc1C(=O)NC1=NC(c2ccc(Br)cc2)CC(=O)N1 (configuration not stated) | 11.2µM | x | x | 4.78µM | x | x
CCCC12CN3CC(CCC)(CN(C1)C3c1ccccc1)C2=O (configuration not stated) | x | x | x | n | x | x
O=S(=O)(c1cc(-c2nc3ccccc3s2)ccc1Cl)N1CCOCC1 | n | n | n | n | n | n
CCOc1cc(/C=N/NC(=O)Nc2ccccc2)ccc1O | x | n | u | 9.5µM | u | n
COc1ccc(/C=C/c2nc(-c3ccccc3O)n[nH]2)cc1 | 3.98µM | 3.55µM | 3.55µM | 3.79µM | u | u
Cc1cccc(N2CCN(C(c3ccccc3)c3nnc(-c4ccccc4Cl)o3)CC2)c1C (configuration not stated) | n | x | x | u | x | x
Cc1ccc(C(=O)O/N=C/c2c(C)nn(C)c2Cl)cc1 | n | n | n | 10.7µM | n | n
Cc1ccc(-c2noc(-c3ccccc3Br)n2)cc1 | 13µM | 0.79µM | 2.8µM | 0.67µM | u | n
CC1CCN(c2nc3ccccc3nc2N2CCC(C)CC2)CC1 | n | x | x | n | x | n
CSc1ccc(NC(=O)Nc2ccccc2C(N)=O)cc1 | x | u | u | 1.07µM | u | x
CCCn1c(-c2ccc[nH]c2=O)nc2cc(C)c(C)cc21 | x | n | n | 13µM | u | n
CC(C)CCCC(C)C1CCC2C3CC(=O)[C@H]4CC(O)CC[C@]4(C)C3CC[C@@]12C (some centres not stated) | n | x | x | x | x | n
CC1=CC(=O)C2C(C)(C)CCC[C@@]2(C)[C@@]1(O)CCc1ccoc1 (some centres not stated) | n | x | x | x | x | n
CS(=O)(=O)N1CCC[C@@]2(CCN(C(=O)Nc3ccccc3)C2)C1 | n | x | x | x | x | n
COc1ccccc1C(=O)OCc1ccc2sc(C)nc2c1 | n | n | n | 17µM | n | n
COc1ccc(CN(C(=O)c2cc3ccccc3oc2=O)C2CCS(=O)(=O)C2)cc1 (configuration not stated) | n | n | n | n | n | x
SMILES | SMN2 splice up | NPC1 promoter act | Rab9 promoter act | FLuc counter | ELG1 genotoxic | KinaseGlo FLuc
CC1=NN(Cc2ccccc2)C(=O)/C1=C\c1ccc(N(C)C)cc1 | n | n | n | 10.7µM | n | n
CCOC(=O)Cc1csc(NC(=O)/C=C\c2ccccc2Cl)n1 | x | n | u | 1.5µM | n | n
COc1ccc(C(=O)N/N=C(/C)c2cccc(NC(=O)C(F)(F)F)c2)cc1 | 10µM | 3.5µM | u | 11µM | u | n
CC1=C[N+](=O)c2ccccc2[N+]1=O | n[9.22 µM] | x | x | x | x | n[7.66 µM]
Cc1cc(-c2ccc(Cl)cc2)n2nc(N)nc2n1 | x | n | n | n[2.3 µM] | u | n
Cc1ccc(N2CCN(Cc3nnc(-c4ccccc4F)o3)CC2)c(C)c1 | n | x | x | n | x | x
CCOc1cccc(C(=O)NC(=S)Nc2ccc3c(c2)OCCO3)c1 | n | n | u | 8.49µM | u | n
Cc1cc(C)nc(NC(=O)CSc2nc3cc(Cl)ccc3s2)n1 | n | n | n | u | n | n
COc1ccc(C2=NN(c3ccc(C(=O)O)cc3)C(c3ccc(OC)c(OC)c3)C2)cc1 (configuration not stated) | x | n | n | u | 23µM | x
Cc1ccc(-c2noc(CNc3ccccc3)n2)cc1 | u | n | n | 19µM | u | n
Clc1cccc(-n2ncc3c(N4CCC(Cc5ccccc5)CC4)ncnc32)c1 | x | x | x | n | x | x
CCOc1ccc(N(CC(=O)Nc2ccc(C)cc2)S(C)(=O)=O)cc1 | x | 3.5µM | 0.89µM | 15µM | u | x
Cc1ccn2cc(C(=O)Nc3ccc4c(c3)OCCO4)nc2c1 | u | 1.41µM | 1µM | 1.9µM | 5.8µM | n
Cc1cc(NC(=O)c2ccccc2)ncc1NC(=O)c1cccs1 | 11µM | 3.5µM | 4µM | 15µM | u | 11µM
CC(=O)Nc1ccc2c(c1)nc1n2CCSC1 | n | n | n | n | n | n
CCCN(CCC)c1nn2c(=O)c(C(=O)NCc3cccc(OC)c3)cnc2s1 | x | x | x | n | x | x
COc1ccc2c(c1OC)C(=O)N(c1ccc(F)cc1)C2 | x | 2µM | 1.3µM | 8.5µM | u | x
N[C@@H](Cn1ccc(=O)c(O)c1)C(=O)O | x | n | n | x | x | x
Cc1ccc([N+](=O)[O-])c(N)c1 | n | x | x | x | x | x
COc1ccc2c(c1OC)C(=O)OC2Nc1nc(-c2cc3cc(Br)ccc3oc2=O)cs1 (configuration not stated) | x | 2µM | 1.4µM | 21µM | u | x
CCn1c2ccccc2c2nnc(N3CCN(c4ccc(OC)cc4)CC3)nc21 | x | x | x | n | x | x
O=C(N/N=C/c1ccc(Br)s1)c1cccnc1 | n | n | n | n | n | n
Cc1cc2oc(C(=O)Nc3nonc3C)c(C)c2cc1C | x | 1.1µM | 4µM | 2.4µM | 10µM | x
COc1ccc(Cn2c(-c3ccc(OC)cc3)nc3ccccc32)cc1 | n | n | n | u | n | n
COCc1cc(C)nc2sc(C(=O)Nc3ccccc3C)c(N)c12 | x | n | n | u | n | x
SMILES | SMN2 splice up | NPC1 promoter act | Rab9 promoter act | FLuc counter | ELG1 genotoxic | KinaseGlo FLuc
CCOC(=O)C1(Cc2ccccc2Cl)CCN(C(=O)c2cnccn2)CC1 | x | u | 2.8µM | 15µM | u | x
O=C(Nc1ccc(F)cc1)c1nc2c(nnn2Cc2cccc3ccccc23)c(=O)[nH]1 | x | n | n | 27µM | n | x
COC(=O)c1sc(NC(=O)c2ccc(Cn3cc(Cl)cn3)o2)c(C#N)c1C | n | n | n | 21µM | n | n
CO[C@]12CC(COC(=O)c3cncc(Br)c3)CN(C)[C@@H]1Cc1cn(C)c3cccc2c13 (some centres not stated) | n | x | x | x | x | n
Cc1ccc(C)c(N2CCN(CCCNC(=O)c3ccc4nc(CCc5ccccc5)oc4c3)CC2)c1 | x | x | x | n | x | x
NC(=O)CCn1c2ccccc2c2ccccc21 | n | n | n | n | n | n
CCCCN(c1ccccc1)c1ncnc2c1cnn2-c1cccc(C)c1 | x | x | x | n | x | x
CCOc1ccc(NC(=O)Cn2ccn3nc(-c4ccc(OC)c(OC)c4)cc3c2=O)cc1 | x | x | x | n | x | x
O=C(COC(=O)c1ccco1)Nc1ccc2c(c1)OCO2 | n | n | n | u | n | n
COc1ccccc1NC(=O)Nc1nc(CC(=O)N2CCN(c3ccccc3OC)CC2)cs1 | x | n | n | 17µM | n | x

Bioassay records deposited in PubChem BioAssay by National Center for Advancing Translational Sciences (NCATS).
